Measured values taken from ChEMBL document CHEMBL3988442, “University of Dundee, Small-Polar-MMV Screening Library” (2021).

Target: T1, Tyrosyl-tRNA synthetase, putative (Trypanosoma cruzi (strain CL Brener)) (UniProt Q4DSP6)
T1 sequence (whole entry): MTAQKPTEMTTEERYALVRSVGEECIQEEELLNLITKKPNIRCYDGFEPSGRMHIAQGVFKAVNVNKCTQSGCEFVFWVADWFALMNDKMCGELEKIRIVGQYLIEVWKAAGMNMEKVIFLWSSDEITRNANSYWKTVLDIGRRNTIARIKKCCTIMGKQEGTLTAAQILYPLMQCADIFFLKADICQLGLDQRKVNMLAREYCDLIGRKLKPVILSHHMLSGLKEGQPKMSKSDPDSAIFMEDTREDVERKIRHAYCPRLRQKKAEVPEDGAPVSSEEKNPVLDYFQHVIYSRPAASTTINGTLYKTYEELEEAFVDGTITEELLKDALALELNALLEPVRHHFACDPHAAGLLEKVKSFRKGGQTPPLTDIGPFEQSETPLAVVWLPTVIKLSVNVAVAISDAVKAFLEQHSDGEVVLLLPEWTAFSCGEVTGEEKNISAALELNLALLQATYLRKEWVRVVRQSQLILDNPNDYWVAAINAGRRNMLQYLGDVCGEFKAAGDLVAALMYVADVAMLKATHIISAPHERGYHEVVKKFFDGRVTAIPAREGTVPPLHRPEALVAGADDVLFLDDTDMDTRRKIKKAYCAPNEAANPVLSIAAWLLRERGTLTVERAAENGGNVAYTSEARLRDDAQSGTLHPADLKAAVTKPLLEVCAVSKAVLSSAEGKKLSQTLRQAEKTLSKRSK
Experiment: Trypanosoma cruzi tyrosyl tRNA synthetase (TcYRS) SOP
Format: functional
Parameters: scale not given: direction of the effect not stated beside the values
Conditions: 30 µM

Structure (SMILES)	Percent Effect [%]
Cc1cnn(CC2CCCN2CC(=O)Nc2cc(C(C)(C)C)no2)c1 (stereo not given)	28.2
O=C(NCCCNc1ccccc1)c1scnc1Cl	12.8
Cc1noc(Cl)c1CCC(=O)N1CCc2sccc2C1	17.9
COCC1CC2(CCN(Cc3ccc(OC)cc3)CC2)CN1C(C)C (stereo not given)	2.56
CCCN1CCCn2nc(CNS(=O)(=O)c3cccc(C#N)c3)cc2C1	21.9
CC(C)c1cc(N2CCN(c3ccc(O)cc3)CC2)n2nccc2n1	34.1
CC(Cn1cccn1)NC(=O)Cc1cccs1 (stereo not given)	7.69
CCCC(=O)N1CCC2(CC1)CC(NC(C)=O)c1ccccc1O2 (stereo not given)	-5
Cc1cnn(CC2CN(CC(=O)N(C)Cc3cccs3)CCO2)c1 (stereo not given)	2.56
CCN1CCN(C(=O)NCCOc2ccc3c(c2)OCO3)CC1	16.5
COc1ccc(C(=O)NCCCn2ccnc2)c(OC)n1	22.5
CN1CCCn2c(nc(CNC(=O)c3ccsc3)cc2=O)C1	5.13
Clc1ccccc1-c1nc(CNC2CCc3ncnn3C2)cs1 (stereo not given)	1.21
CCS(=O)(=O)c1ncc(CN(C)Cc2ccccn2)n1CCOC	14.6
COc1ncccc1CNC(=O)c1cccc(C)n1	22.9
Cn1nc2c(cc1=O)CN(Cc1nc(C(C)(C)C)no1)CC2	2.56
O=C(O)c1cc(S(=O)(=O)N2CCOc3ccccc32)ccc1F	18.1
COc1ccc(CNC(=O)N2CCC(Cc3cnn(C)c3)C2)cc1C (stereo not given)	13.2
O=C(c1ccccn1)N1Cc2nccn2CC(CN2CCOCC2)C1 (stereo not given)	15.4
CCOC1COC2(CCN(S(=O)(=O)c3cccc(F)c3)CC2)C1 (stereo not given)	7.69

Structure (SMILES)	Percent Effect [%]
Cc1ccc(CN2CCCn3c(nc(CN4CCCC4)cc3=O)C2)s1	7.69
COc1ccc(F)cc1C(=O)N(C)Cc1cc(C)on1	13.2
CCc1nc(C)ncc1C(=O)N1CCCC(n2nc(C)nc2C)C1 (stereo not given)	6.02
CCC(O)CN1CCN(C(=O)c2sccc2OC)CC1 (stereo not given)	16.5
CN(Cc1noc(C2CC2)n1)C1CCN(Cc2ccncc2)C1 (stereo not given)	22.9
CCCC(C)C(=O)N1CCC(n2cccc2C(=O)OC)CC1 (stereo not given)	9.41
CC(=O)N1N=C(c2ccccc2)OC1C(=O)NCCc1cccc(Cl)c1 (stereo not given)	10
Cc1occc1C(=O)N1CC[C@@H](N2CCOCC2)[C@@H]1Cc1ccccc1	15.4
CO[C@@H]1CCN(C(=O)c2ccccn2)[C@H]1Cc1ccccc1	10
Cc1cc(CN(C)C(=O)c2ccnc(N(C)C)c2)no1	10.3
CCn1ccnc1CN1CCN(CC(O)c2ccccc2)CC1 (stereo not given)	6.02
Cc1nn(C)c(N(C)C)c1CNCCCN(C)S(C)(=O)=O	18.1
O=C1CC(c2ccco2)c2sc(C(=O)O)c(-c3ccccc3)c2N1 (stereo not given)	17.1
Cc1cccc(CN2C(=O)CCC23CCN(Cc2cccn2C)CC3)n1	22.5
Nc1nc2nc(C3CCCN(C(=O)c4cscn4)C3)ccc2s1 (stereo not given)	7.5
CCc1ccc(O)c(C(=O)NC2CCN(C(=O)OC)CC2)c1	13.2
CS(=O)(=O)N1CCC[C@]2(C[C@@H](Oc3ncccc3F)CO2)C1	12.8
Fc1cccc(-c2nc(CN3CCn4c(nnc4C4CC4)C3)co2)c1	7.69
CC(c1nc(C2CC2)no1)N1CCN(Cc2ccsc2)CC1 (stereo not given)	8.43
Cc1cc(CN(C)C(=O)c2ccc(C(F)(F)F)nc2)no1	5.13

Target: Chromo domain-containing protein 1 (Saccharomyces cerevisiae (strain ATCC 204508 / S288c) (Baker's yeast)) (UniProt P32657)
Sequence (P32657 whole entry, the tested form may be a part): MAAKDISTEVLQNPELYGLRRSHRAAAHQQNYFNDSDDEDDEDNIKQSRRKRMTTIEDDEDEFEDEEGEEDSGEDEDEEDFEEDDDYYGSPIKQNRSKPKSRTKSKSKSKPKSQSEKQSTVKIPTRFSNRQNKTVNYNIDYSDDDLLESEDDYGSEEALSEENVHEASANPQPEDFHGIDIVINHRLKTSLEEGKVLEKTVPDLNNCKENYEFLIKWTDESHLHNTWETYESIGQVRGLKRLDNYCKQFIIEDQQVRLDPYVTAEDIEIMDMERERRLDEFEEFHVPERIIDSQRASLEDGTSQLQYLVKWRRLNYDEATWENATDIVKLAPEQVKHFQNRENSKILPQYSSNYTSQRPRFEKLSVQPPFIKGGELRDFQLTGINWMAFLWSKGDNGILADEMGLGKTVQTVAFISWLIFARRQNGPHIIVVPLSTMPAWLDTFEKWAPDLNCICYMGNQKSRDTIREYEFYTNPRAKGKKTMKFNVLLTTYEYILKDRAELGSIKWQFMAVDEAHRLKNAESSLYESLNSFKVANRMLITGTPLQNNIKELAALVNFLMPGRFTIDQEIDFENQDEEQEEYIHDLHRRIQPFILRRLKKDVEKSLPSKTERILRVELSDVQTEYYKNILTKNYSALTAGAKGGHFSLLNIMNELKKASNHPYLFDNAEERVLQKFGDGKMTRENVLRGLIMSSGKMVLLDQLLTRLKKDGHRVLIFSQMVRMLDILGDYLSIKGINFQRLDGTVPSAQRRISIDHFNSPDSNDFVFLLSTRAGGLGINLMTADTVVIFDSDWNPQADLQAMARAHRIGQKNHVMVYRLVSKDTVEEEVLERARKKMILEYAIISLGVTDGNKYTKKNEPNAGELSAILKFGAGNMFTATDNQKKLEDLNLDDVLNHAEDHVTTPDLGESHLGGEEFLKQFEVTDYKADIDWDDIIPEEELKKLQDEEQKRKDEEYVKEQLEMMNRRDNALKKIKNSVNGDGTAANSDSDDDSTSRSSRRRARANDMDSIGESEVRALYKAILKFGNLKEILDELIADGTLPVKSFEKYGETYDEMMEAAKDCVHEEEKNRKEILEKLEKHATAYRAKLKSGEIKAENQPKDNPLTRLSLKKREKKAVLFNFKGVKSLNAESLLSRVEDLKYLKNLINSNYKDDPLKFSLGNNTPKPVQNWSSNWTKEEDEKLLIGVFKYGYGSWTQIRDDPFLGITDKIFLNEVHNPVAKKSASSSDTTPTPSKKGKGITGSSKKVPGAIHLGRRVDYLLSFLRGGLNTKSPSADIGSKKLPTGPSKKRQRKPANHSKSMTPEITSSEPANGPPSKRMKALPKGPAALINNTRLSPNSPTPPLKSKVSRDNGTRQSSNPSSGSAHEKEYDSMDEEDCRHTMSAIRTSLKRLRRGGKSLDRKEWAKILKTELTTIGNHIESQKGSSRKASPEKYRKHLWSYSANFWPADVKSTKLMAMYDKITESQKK
Experiment: ScCHD-1 Enzyme Inhibition Assay; note: in the data most compounds retested in dose-response had high values
Format: functional
Parameters: scale not given: direction of the effect not stated beside the values
Conditions: 30 µM

Structure (SMILES)	Percent Effect [%]
Cc1cnn(CC2CCCN2CC(=O)Nc2cc(C(C)(C)C)no2)c1 (stereo not given)	-8.5
O=C(NCCCNc1ccccc1)c1scnc1Cl	-10.6
Cc1noc(Cl)c1CCC(=O)N1CCc2sccc2C1	-10.9
COCC1CC2(CCN(Cc3ccc(OC)cc3)CC2)CN1C(C)C (stereo not given)	1.65
CCCN1CCCn2nc(CNS(=O)(=O)c3cccc(C#N)c3)cc2C1	95
CC(C)c1cc(N2CCN(c3ccc(O)cc3)CC2)n2nccc2n1	-3.77
CC(Cn1cccn1)NC(=O)Cc1cccs1 (stereo not given)	-16
CCCC(=O)N1CCC2(CC1)CC(NC(C)=O)c1ccccc1O2 (stereo not given)	-2.27
Cc1cnn(CC2CN(CC(=O)N(C)Cc3cccs3)CCO2)c1 (stereo not given)	-11.2
CCN1CCN(C(=O)NCCOc2ccc3c(c2)OCO3)CC1	-6.7
COc1ccc(C(=O)NCCCn2ccnc2)c(OC)n1	-12.8
CN1CCCn2c(nc(CNC(=O)c3ccsc3)cc2=O)C1	-0.931
Clc1ccccc1-c1nc(CNC2CCc3ncnn3C2)cs1 (stereo not given)	6.45
CCS(=O)(=O)c1ncc(CN(C)Cc2ccccn2)n1CCOC	-2.76
COc1ncccc1CNC(=O)c1cccc(C)n1	-3.56
Cn1nc2c(cc1=O)CN(Cc1nc(C(C)(C)C)no1)CC2	-14.7
O=C(O)c1cc(S(=O)(=O)N2CCOc3ccccc32)ccc1F	-3.79
COc1ccc(CNC(=O)N2CCC(Cc3cnn(C)c3)C2)cc1C (stereo not given)	-4.08
O=C(c1ccccn1)N1Cc2nccn2CC(CN2CCOCC2)C1 (stereo not given)	1.74
CCOC1COC2(CCN(S(=O)(=O)c3cccc(F)c3)CC2)C1 (stereo not given)	-3.54

Structure (SMILES)	Percent Effect [%]
Cc1ccc(CN2CCCn3c(nc(CN4CCCC4)cc3=O)C2)s1	3.51
COc1ccc(F)cc1C(=O)N(C)Cc1cc(C)on1	-1.49
CCc1nc(C)ncc1C(=O)N1CCCC(n2nc(C)nc2C)C1 (stereo not given)	-2.45
CCC(O)CN1CCN(C(=O)c2sccc2OC)CC1 (stereo not given)	-3.7
CN(Cc1noc(C2CC2)n1)C1CCN(Cc2ccncc2)C1 (stereo not given)	-9.5
CCCC(C)C(=O)N1CCC(n2cccc2C(=O)OC)CC1 (stereo not given)	6.48
CC(=O)N1N=C(c2ccccc2)OC1C(=O)NCCc1cccc(Cl)c1 (stereo not given)	-24.5
Cc1occc1C(=O)N1CC[C@@H](N2CCOCC2)[C@@H]1Cc1ccccc1	-4.72
CO[C@@H]1CCN(C(=O)c2ccccn2)[C@H]1Cc1ccccc1	-6.55
Cc1cc(CN(C)C(=O)c2ccnc(N(C)C)c2)no1	-13.6
CCn1ccnc1CN1CCN(CC(O)c2ccccc2)CC1 (stereo not given)	-0.452
Cc1nn(C)c(N(C)C)c1CNCCCN(C)S(C)(=O)=O	-3.07
O=C1CC(c2ccco2)c2sc(C(=O)O)c(-c3ccccc3)c2N1 (stereo not given)	44.8
Cc1cccc(CN2C(=O)CCC23CCN(Cc2cccn2C)CC3)n1	-11.1
Nc1nc2nc(C3CCCN(C(=O)c4cscn4)C3)ccc2s1 (stereo not given)	-22.1
CCc1ccc(O)c(C(=O)NC2CCN(C(=O)OC)CC2)c1	-4.89
CS(=O)(=O)N1CCC[C@]2(C[C@@H](Oc3ncccc3F)CO2)C1	1.06
Fc1cccc(-c2nc(CN3CCn4c(nnc4C4CC4)C3)co2)c1	-19
CC(c1nc(C2CC2)no1)N1CCN(Cc2ccsc2)CC1 (stereo not given)	-5.15
Cc1cc(CN(C)C(=O)c2ccc(C(F)(F)F)nc2)no1	14.8
